ChEMBL document CHEMBL3988442, “University of Dundee, Small-Polar-MMV Screening Library” (2021)
For some assays here: Entries with a potency or affinity are not part of this list.

Legend:
Set-up in all cases: scale not given: direction of the effect not stated beside the values
[1] = molecular target: Protein translocase subunit SecA (Escherichia coli (strain K12)) (UniProt P10408); test: Assay to Identify E. coli SecA ATPase Inhibitors; assay type: functional; settings: 30 µM
[2] = molecular target: T1, Ubiquitin-activating enzyme e1, putative (Leishmania donovani (strain BPK282A1)) (UniProt E9BSI1); test: Leishmania donovani Ubiquitin Activating Enzyme (LdE1); assay type: functional; settings: 30 µM
T1 sequence (whole entry): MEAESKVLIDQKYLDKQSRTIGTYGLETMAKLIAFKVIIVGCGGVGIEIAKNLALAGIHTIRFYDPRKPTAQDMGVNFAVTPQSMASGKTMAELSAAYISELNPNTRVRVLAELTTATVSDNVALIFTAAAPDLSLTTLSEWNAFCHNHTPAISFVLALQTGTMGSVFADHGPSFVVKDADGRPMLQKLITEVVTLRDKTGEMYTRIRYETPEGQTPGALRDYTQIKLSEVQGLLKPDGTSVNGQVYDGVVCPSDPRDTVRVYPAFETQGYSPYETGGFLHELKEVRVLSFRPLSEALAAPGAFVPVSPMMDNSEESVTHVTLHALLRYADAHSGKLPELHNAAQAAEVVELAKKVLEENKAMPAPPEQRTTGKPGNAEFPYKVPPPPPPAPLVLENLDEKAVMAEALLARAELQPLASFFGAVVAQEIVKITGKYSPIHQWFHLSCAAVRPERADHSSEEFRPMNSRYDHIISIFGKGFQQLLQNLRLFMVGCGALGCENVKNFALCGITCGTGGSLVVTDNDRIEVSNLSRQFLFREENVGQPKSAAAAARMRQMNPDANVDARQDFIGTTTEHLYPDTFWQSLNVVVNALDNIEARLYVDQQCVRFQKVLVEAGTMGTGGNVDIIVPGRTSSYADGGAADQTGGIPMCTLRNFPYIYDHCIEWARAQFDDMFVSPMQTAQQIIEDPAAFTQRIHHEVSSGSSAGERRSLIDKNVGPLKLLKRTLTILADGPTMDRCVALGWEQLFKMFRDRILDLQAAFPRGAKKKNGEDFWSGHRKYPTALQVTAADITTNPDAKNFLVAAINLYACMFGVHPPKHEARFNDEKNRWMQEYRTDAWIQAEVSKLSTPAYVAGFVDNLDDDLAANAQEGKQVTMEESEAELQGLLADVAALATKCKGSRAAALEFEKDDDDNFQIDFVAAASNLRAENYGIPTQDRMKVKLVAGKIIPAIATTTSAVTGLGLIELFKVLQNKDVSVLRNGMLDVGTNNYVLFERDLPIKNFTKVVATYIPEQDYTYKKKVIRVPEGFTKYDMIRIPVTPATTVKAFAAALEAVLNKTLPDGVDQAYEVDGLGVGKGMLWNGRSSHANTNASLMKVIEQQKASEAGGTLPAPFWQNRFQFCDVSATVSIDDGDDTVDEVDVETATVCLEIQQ

[3] = molecular target: AMP-activated protein kinase, AMPK (Homo sapiens) (UniProt P54646+O43741+P54619+Q9UGJ0+Q9Y478+Q13131+Q9UGI9); test: AMP-dependent Kinase enzyme assay. An in vitro enzyme assay that detects ADP turnover that is directly proportional to AMPK activity. This uses naive AMPK that is activated during the assay with MK-8722; assay type: functional; settings: 30 µM
[4] = molecular target: Sialic acid-binding Ig-like lectin 9 (Homo sapiens) (UniProt Q9Y336); test: Hs-Siglec9 ALPHAscreen SOP 20170721; settings: 10 µM
Sialic acid-binding Ig-like lectin 9 (Homo sapiens), sequence (Q9Y336 whole entry): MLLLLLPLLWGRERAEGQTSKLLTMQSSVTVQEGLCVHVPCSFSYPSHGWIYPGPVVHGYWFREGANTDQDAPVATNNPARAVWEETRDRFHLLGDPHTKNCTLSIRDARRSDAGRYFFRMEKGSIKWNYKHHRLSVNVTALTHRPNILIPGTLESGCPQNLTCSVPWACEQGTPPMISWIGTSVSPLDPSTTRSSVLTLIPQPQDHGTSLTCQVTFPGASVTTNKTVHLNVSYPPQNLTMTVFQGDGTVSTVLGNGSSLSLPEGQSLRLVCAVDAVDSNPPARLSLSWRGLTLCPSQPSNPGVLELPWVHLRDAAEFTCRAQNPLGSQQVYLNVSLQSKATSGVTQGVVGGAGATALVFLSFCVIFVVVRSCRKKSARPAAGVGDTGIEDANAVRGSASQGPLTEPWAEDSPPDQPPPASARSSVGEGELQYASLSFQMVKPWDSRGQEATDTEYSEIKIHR

[5] = system: Trypanosoma cruzi; test: Trypanosoma cruzi phosphomannomutase and mannose-1-phosphate guanylyltransferase assay; assay type: functional; settings: 10 µM
[6] = molecular target: T2, Arginase-2, mitochondrial (Homo sapiens) (UniProt P78540); test: in vitro enzyme assay to detect the production of urea directly proportional to the activity of Arginase II; assay type: functional; settings: 33.3 µM; note: in the data most compounds retested in dose-response had high values
T2 sequence (whole entry): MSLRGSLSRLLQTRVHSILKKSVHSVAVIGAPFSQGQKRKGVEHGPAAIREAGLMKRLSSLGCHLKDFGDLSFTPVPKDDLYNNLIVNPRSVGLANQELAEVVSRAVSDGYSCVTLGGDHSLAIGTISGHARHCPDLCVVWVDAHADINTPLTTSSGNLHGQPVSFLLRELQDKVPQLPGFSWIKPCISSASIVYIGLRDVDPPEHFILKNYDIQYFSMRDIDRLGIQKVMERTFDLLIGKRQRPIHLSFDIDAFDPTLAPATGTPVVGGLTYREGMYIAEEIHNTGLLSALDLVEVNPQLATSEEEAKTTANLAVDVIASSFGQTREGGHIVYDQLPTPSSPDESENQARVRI

[7] = molecular target: T3, Proteasome subunit beta (Trypanosoma cruzi) (UniProt O96673); test: Trypanosoma cruzi proteasome chymotrypsin-like activity (TcProtChymo) assay.; note: in the data most compounds retested in dose-response had high values; assay type: functional; settings: 9.37 µM
T3 sequence (whole entry): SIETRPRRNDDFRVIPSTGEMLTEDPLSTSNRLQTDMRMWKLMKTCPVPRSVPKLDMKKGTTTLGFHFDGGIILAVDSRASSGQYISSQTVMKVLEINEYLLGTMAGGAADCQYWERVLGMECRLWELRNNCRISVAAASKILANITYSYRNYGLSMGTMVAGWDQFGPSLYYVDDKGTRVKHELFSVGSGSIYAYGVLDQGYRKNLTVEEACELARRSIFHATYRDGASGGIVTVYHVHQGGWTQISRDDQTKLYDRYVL

[8] = species on record: Homo sapiens; test: To identify inhibition of the IFN signalling (Jak-Stat) pathway via expression of an eGFP reporter gene under the control of an IFN-stimulated response element (ISRE) containing MxA promoter.; assay type: functional; settings: 30 µM
[9] = molecular target: T4, Tyrosyl-tRNA synthetase, putative (Trypanosoma cruzi (strain CL Brener)) (UniProt Q4DSP6); test: Trypanosoma cruzi tyrosyl tRNA synthetase (TcYRS) _High Tyrosine SOP; assay type: functional; settings: 30 µM; note: in the data most compounds retested in dose-response had high values
T4 sequence (whole entry): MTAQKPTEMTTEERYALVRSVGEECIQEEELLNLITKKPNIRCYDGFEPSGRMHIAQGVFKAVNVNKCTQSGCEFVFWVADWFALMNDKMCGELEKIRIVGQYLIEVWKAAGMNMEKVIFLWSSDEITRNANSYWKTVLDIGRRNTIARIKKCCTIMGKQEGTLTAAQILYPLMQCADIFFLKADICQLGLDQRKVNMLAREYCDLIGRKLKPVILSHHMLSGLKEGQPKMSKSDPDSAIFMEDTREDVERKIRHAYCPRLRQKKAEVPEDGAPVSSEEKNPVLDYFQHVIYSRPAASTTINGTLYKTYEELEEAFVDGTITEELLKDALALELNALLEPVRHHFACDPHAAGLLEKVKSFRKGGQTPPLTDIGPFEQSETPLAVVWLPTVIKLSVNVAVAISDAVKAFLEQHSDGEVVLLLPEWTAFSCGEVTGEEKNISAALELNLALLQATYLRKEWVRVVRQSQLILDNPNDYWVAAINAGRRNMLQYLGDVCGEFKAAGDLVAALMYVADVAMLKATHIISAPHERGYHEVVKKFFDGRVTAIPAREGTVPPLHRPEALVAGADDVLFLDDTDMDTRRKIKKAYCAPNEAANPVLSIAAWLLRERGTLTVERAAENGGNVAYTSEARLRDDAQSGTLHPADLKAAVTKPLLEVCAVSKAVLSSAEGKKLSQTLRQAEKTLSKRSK

[10] = molecular target: T4, Tyrosyl-tRNA synthetase, putative (Trypanosoma cruzi (strain CL Brener)); test: Trypanosoma cruzi tyrosyl tRNA synthetase (TcYRS) SOP; assay type: functional; settings: 30 µM
[11] = molecular target: Chromo domain-containing protein 1 (Saccharomyces cerevisiae (strain ATCC 204508 / S288c) (Baker's yeast)) (UniProt P32657); test: ScCHD-1 Enzyme Inhibition Assay; assay type: functional; settings: 30 µM; note: in the data most compounds retested in dose-response had high values
Chromo domain-containing protein 1 (Saccharomyces cerevisiae (strain ATCC 204508 / S288c) (Baker's yeast)), sequence (P32657 whole entry, the tested form may be a part): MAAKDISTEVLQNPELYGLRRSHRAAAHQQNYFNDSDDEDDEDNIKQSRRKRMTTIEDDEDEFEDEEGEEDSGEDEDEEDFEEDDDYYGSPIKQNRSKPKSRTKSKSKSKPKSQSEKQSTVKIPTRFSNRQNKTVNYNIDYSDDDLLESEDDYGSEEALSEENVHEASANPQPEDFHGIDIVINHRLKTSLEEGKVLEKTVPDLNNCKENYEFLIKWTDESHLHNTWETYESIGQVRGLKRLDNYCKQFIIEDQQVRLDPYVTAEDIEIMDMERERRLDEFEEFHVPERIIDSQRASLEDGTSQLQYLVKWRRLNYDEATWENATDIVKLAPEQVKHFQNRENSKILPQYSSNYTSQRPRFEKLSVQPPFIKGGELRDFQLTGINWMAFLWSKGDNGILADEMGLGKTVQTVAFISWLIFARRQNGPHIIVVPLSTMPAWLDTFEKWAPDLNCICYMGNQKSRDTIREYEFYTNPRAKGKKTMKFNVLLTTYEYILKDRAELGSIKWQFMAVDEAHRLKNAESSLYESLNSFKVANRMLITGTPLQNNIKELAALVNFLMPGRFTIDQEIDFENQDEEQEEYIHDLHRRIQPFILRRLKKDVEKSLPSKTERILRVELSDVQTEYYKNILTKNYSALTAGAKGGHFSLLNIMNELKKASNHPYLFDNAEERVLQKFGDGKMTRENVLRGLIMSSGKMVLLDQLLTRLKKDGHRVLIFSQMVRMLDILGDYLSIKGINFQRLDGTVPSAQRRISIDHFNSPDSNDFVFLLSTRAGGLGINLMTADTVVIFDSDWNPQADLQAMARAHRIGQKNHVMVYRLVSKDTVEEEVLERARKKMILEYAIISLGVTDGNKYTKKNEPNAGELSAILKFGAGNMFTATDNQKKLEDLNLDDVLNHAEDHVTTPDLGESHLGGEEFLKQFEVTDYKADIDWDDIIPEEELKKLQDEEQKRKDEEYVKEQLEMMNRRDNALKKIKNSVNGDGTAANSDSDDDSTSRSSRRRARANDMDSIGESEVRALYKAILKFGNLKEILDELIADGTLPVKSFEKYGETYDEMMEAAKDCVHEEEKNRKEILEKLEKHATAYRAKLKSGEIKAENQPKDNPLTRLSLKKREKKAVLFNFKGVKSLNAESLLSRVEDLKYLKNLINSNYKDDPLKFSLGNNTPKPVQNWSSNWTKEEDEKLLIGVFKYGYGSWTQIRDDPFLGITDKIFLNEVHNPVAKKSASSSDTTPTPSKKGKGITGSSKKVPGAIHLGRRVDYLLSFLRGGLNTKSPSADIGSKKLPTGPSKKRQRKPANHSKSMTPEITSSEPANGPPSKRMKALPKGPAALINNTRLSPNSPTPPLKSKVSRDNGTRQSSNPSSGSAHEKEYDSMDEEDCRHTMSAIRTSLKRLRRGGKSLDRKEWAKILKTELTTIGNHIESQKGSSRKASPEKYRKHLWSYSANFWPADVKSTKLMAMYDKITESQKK

Protein translocase subunit SecA (Escherichia coli (strain K12)), sequence (P10408 whole entry): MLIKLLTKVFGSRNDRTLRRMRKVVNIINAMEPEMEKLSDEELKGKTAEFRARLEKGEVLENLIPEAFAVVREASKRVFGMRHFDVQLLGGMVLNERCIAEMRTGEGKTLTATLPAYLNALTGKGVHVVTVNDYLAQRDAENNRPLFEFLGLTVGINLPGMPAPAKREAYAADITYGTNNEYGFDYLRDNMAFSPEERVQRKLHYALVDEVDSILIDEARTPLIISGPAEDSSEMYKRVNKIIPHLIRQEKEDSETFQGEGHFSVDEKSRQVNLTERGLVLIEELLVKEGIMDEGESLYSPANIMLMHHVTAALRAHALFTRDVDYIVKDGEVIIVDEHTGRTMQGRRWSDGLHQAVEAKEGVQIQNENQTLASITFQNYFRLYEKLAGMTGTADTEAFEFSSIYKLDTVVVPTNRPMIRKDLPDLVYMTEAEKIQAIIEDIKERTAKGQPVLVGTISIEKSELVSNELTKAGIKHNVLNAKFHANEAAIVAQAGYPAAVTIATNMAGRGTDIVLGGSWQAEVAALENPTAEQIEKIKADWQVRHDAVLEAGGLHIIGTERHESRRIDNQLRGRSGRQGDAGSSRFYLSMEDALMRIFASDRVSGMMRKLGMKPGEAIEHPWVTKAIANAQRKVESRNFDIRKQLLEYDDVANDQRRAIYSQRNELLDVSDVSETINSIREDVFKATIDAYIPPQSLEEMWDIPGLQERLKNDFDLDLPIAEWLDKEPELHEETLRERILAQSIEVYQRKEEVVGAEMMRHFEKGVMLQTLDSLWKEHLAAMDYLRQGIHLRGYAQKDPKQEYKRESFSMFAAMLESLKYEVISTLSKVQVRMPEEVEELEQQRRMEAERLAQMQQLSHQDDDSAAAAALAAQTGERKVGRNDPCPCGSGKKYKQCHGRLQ

SMILES | Percent Effect [1] [%] | Percent Effect [2] [%] | Percent Effect [3] [%] | Percent Effect [4] [%] | Percent Effect [5] [%] | Percent Effect [6] [%] | Percent Effect [7] [%] | Percent Effect [8] [%] | Percent Effect [9] [%] | Percent Effect [10] [%] | Percent Effect [11] [%]
Cc1nc(CN2CCCC(NCCOCC(F)(F)F)C2)no1 (configuration not stated) | -6.82 | 7.59 | -4.02 | 0.79 | 4.44 | -1.52 | 4.18 | -2.76 | 4.43 | 8.86 | -5.18
CSCCC1c2nc[nH]c2CCN1Cc1ccnc2ccccc12 (configuration not stated) | -3.26 | 10.7 | -26.6 | 14.2 | 4.38 | 5.73 | 25.5 | 10.9 | 9.29 | 6.17 | -4.91
Cn1ccnc1CN1CCN(c2ccc(C#N)cc2F)CC1 | -4.37 | 21.6 | -10.5 | 15.7 | 3.44 | 4.25 | 11.1 | 17.8 | 6.93 | 23.2 | -6.24
Cc1cnn(CC2CCCN2Cc2nc3ccccc3n2C)c1 (configuration not stated) | -1.76 | -10.1 | -1.75 | 3.88 | 8.4 | 1.9 | -1.23 | -22.9 | 9.36 | 13.9 | -3.16
Cc1ccc(C(=O)N2CCC3(CC2)NC(=O)CC3c2ccccc2)cn1 (configuration not stated) | -2.54 | 2.67 | 3.38 | 7.94 | 0.965 | -48.6 | 7.35 | -9.77 | 2.08 | 5 | -2.72
Cc1cc(C[C@@H]2CCC[C@H]2NCc2cc(C)c(O)c(C)c2)on1 | 0.891 | 9.46 | 18.3 | -0.421 | -9.88 | -0.232 | 15.1 | 41.8 | 0 | 9.09 | -12.1
COCCN1CCCC(c2nc3c([nH]2)CC(C)(C)CNC3=O)C1 (configuration not stated) | 0.299 | 5.41 | -1.1 | 13.4 | 2.32 | 25.2 | 12.4 | 10.5 | 5.82 | 9.76 | 0.619
CCC(CNC(=O)Nc1cnn(CC)c1)N1CCCC1 (configuration not stated) | 0.765 | 17.7 | -9.29 | -3.26 | -6.33 | 3.04 | 8.27 | 8.67 | 3.45 | 16.5 | -5.82
O=C(C1CCS(=O)(=O)C1)N1CCN(c2cnccn2)CC1 (configuration not stated) | -5.3 | 16.2 | -5.15 | -2.95 | -7.52 | 0.185 | 6.46 | 14.3 | 5.94 | 15.8 | -4.21
CCn1cc2c(n1)CN(Cc1ccncc1)CC2COCC1CC1 (configuration not stated) | -3.54 | 10.7 | 12.3 | 6.03 | -1.97 | -0.699 | 10.7 | 4.31 | 6.38 | 11.5 | -6.9
Cc1ccc(N2CC[C@H]3OCC[C@@]3(C(=O)NC(C)C)C2)nn1 | -2.37 | 2.7 | -2.16 | 0.317 | 2.15 | 16.7 | 6.85 | 4.31 | 6.93 | 18.3 | -5.52
Cc1cnn(C2CCCN(C(=O)Cc3cn4ccccc4n3)C2)c1 (configuration not stated) | -5.24 | 19 | -2.41 | -0.453 | -0.103 | -1.5 | 11.8 | 4.05 | 1.04 | 17.7 | -26.5
CNS(=O)(=O)c1ccc(CNC(=O)NCC2CCCO2)cc1 (configuration not stated) | -5 | 13 | 16.9 | -9.06 | 1.67 | -2.74 | 12.8 | 14.9 | 0.952 | 18.8 | -17.3
CNC(=O)c1cc2c(nc1NCC1CC1)CCN(S(=O)(=O)C1CC1)CC2 | -0.616 | 18.2 | 3.29 | -14.9 | -2.86 | 8.39 | 9.75 | 33.1 | -1.06 | 11.5 | -8.62
COc1cccc(N2CCN(CC(O)c3ccc(C)cc3)CC2)c1 (configuration not stated) | -1.61 | 21.1 | -2.12 | -9.96 | 0.292 | 0 | 17 | 3.85 | 5.32 | 20.8 | 21
CC1CCCN(Cc2c(C3CCOCC3)[nH]c3ncccc23)C1 (configuration not stated) | -2.15 | 25.7 | 4.08 | -6.47 | 0.198 | -6.26 | 14.3 | 11 | 2.15 | 11.7 | -12
N#Cc1ccccc1C(=O)N1CCC2(CC(=O)NC2=O)C1 (configuration not stated) | 0.342 | 10.8 | 0.526 | 4.48 | -5.21 | -2.38 | 14 | 14.1 | 4.76 | 4.88 | -3.81
Cc1nc(C)c(C(=O)NCCNC(=O)Cc2ccccc2)s1 | -3.47 | 16.2 | -4.83 | 1.88 | -4.36 | -2.4 | 16.7 | 11.2 | 7.92 | 18.3 | -2.99
COc1c(CNCc2ccc(C(=O)NC3CC3)cc2)c(C)nn1C | -3.12 | 8.86 | -1.46 | 6.83 | -3.18 | 2.8 | 11 | 9.67 | 1.04 | 12.7 | -6.42
Cc1cc(C)c2c(c1)C1(CC(=O)Nc3c1cnn3C(C)C)C(=O)N2 (configuration not stated) | 0.0889 | 4 | 4.34 | 1.54 | 0.982 | -6.16 | 8.87 | 21.1 | 3.17 | 2.56 | -5.39
Cc1ccc(NC2CCN(C(=O)COc3cccnc3)CC2)nn1 | -5.07 | 21.5 | -3.6 | -4.99 | -0.923 | -1.94 | 14.1 | 12.9 | 4.17 | 15.2 | -15.5
COc1cccc(S(=O)(=O)NC(=O)COc2c(C)cccc2C)c1 | -5.17 | 7.79 | -10.1 | -4.14 | -2.81 | 2.13 | 6.08 | 10.3 | 0 | 12.2 | -4.1
